# Data as given in publication PMC7862700, “An all-to-all approach to the identification of sequence-specific readers for epigenetic DNA modifications on cytosine”.
# How the values were obtained:
# Test in all cases: DAPPL (digital affinity profiling via proximity ligation, sequencing); 10 mM Tris-HCl pH 7.5, 50 mM NaCl, 1 mM DTT, 4% glycerol, room temperature, 30 min; GST-TFs on glutathione beads, 16-mer random dsDNA library, 0.1% formaldehyde crosslink after washing; high values mean tight binding
# FEV = molecular target: T1, FEV (Homo sapiens, UniProt Q99581 1-238); conditions: protein: recombinant; tags: N-terminal GST; dsDNA, one strand shown
# T1 sequence: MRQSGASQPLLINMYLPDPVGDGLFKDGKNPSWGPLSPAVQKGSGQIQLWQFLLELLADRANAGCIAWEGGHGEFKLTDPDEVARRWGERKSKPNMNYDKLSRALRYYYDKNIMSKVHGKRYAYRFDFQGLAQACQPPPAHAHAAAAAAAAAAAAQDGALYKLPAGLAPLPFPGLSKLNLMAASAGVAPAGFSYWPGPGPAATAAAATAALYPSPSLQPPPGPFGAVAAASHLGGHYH
# In short: (§1)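 Pools of DNA-barcoded human transcription factors, expressed in yeast as GST fusions on glutathione beads and combined with a tag-only sample, were incubated with 200 nmole of a 16-mer random double-stranded DNA library. Incubation took 30 min at room temperature in Tris/NaCl/DTT/glycerol buffer and was followed by washing, 0.1% formaldehyde crosslinking, proximity ligation (BsaI/T4 ligase, 1 h, 37 °C), PCR amplification and sequencing on an Illumina NextSeq500. Binding signal is the ratio of a hexamer's read frequency for a factor to its frequency for the tag-only sample.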
# ETV5 = ETV5 (Homo sapiens, UniProt P41161 1-510); conditions: protein: recombinant; tags: N-terminal GST; dsDNA, one strand shown
# In short: as §1
# HSF1 = HSF1 (Homo sapiens, UniProt Q00613 1-529); conditions: protein: recombinant; tags: N-terminal GST; chain copies: 3; dsDNA, one strand shown
# In short: as §1
# SPIC = molecular target: T2, SPIC (Homo sapiens, UniProt Q8N5J4 1-248); conditions: protein: recombinant; tags: N-terminal GST; dsDNA, one strand shown
# T2 sequence: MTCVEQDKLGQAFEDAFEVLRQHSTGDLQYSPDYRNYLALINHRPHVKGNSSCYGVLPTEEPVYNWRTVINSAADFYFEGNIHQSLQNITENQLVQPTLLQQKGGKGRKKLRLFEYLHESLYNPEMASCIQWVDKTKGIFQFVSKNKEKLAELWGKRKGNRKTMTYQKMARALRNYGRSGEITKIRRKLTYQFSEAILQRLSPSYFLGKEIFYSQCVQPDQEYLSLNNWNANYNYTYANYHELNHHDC
# In short: as §1
# ELF4 = ELF4 (Homo sapiens, UniProt Q99607 1-663); conditions: protein: recombinant; tags: N-terminal GST; dsDNA, one strand shown
# In short: as §1
# ELK4 = molecular target: T3, ELK4 (Homo sapiens, UniProt P28324-2 1-405); conditions: protein: recombinant; tags: N-terminal GST; dsDNA, one strand shown
# T3 sequence: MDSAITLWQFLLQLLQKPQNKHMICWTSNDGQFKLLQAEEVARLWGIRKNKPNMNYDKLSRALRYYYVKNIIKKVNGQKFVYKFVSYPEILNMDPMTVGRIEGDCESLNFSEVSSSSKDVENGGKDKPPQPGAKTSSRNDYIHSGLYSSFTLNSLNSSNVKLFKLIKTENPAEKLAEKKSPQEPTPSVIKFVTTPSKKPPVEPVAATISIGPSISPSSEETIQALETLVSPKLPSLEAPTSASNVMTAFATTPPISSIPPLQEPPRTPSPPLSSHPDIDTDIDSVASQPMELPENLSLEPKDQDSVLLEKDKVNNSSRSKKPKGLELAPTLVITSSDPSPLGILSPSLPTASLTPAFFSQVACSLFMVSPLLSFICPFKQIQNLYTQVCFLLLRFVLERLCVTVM
# In short: as §1
# ETV2 = molecular target: T4, ETV2 (Homo sapiens, UniProt O00321 1-342); conditions: protein: recombinant; tags: N-terminal GST; dsDNA, one strand shown
# T4 sequence: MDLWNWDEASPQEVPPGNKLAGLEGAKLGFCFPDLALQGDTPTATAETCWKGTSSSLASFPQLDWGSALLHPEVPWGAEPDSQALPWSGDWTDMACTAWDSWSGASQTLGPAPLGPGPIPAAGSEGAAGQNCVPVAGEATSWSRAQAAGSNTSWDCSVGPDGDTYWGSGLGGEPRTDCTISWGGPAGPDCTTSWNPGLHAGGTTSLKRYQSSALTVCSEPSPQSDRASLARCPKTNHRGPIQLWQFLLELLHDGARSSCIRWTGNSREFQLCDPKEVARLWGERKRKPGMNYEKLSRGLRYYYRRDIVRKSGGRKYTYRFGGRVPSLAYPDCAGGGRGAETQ
# In short: as §1
# ELF3 = molecular target: T5, ELF3 (Homo sapiens, UniProt P78545 1-371); conditions: protein: recombinant; tags: N-terminal GST; dsDNA, one strand shown
# T5 sequence: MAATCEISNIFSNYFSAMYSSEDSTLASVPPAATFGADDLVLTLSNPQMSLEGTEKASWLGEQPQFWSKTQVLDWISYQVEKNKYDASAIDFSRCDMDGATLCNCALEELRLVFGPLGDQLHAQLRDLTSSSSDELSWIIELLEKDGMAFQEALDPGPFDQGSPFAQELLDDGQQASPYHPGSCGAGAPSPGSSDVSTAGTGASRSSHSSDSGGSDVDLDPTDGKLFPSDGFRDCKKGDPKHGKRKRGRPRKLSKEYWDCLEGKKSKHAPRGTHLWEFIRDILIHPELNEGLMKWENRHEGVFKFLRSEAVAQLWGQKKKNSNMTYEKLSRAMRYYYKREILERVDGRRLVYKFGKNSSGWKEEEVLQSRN
# In short: as §1
# CRX = CRX (Homo sapiens, UniProt O43186 1-299); conditions: protein: recombinant; tags: N-terminal GST; dsDNA, one strand shown
# In short: as §1
# ETV1 = ETV1 (Homo sapiens, UniProt P50549 1-477); conditions: protein: recombinant; tags: N-terminal GST; dsDNA, one strand shown
# In short: as §1
# ERF = molecular target: T6, ERF (Homo sapiens, UniProt P50548 1-548); conditions: protein: recombinant; tags: N-terminal GST; dsDNA, one strand shown
# T6 sequence: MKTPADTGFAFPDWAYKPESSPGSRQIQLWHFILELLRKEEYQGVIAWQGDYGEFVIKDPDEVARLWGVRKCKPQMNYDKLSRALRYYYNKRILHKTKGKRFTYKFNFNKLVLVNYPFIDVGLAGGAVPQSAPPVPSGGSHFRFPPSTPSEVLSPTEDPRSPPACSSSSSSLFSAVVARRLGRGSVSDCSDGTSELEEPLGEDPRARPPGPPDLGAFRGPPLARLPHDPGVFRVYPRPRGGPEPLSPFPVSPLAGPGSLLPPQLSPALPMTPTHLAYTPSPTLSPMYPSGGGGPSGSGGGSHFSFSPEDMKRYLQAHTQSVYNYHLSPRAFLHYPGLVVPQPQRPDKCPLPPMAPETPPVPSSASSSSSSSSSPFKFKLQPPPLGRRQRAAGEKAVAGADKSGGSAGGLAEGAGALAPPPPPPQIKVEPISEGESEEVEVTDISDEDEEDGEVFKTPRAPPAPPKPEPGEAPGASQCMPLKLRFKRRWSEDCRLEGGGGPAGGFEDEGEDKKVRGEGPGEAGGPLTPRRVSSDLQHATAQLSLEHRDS
# In short: as §1
# ETV3L = molecular target: T7, ETV3L (Homo sapiens, UniProt Q6ZN32 1-361); conditions: protein: recombinant; tags: N-terminal GST; dsDNA, one strand shown
# T7 sequence: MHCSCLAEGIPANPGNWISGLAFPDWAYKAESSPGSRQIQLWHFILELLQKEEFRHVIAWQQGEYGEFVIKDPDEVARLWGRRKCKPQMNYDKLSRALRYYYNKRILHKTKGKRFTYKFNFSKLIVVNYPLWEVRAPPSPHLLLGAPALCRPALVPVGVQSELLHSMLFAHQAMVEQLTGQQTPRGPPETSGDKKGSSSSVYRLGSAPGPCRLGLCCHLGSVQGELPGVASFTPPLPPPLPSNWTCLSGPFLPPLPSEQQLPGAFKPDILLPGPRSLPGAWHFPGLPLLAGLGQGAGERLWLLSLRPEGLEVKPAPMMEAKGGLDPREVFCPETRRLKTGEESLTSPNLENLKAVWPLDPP
# In short: as §1
# ETS2 = molecular target: T8, ETS2 (Homo sapiens, UniProt P15036 1-469); conditions: protein: recombinant; tags: N-terminal GST; dsDNA, one strand shown
# T8 sequence: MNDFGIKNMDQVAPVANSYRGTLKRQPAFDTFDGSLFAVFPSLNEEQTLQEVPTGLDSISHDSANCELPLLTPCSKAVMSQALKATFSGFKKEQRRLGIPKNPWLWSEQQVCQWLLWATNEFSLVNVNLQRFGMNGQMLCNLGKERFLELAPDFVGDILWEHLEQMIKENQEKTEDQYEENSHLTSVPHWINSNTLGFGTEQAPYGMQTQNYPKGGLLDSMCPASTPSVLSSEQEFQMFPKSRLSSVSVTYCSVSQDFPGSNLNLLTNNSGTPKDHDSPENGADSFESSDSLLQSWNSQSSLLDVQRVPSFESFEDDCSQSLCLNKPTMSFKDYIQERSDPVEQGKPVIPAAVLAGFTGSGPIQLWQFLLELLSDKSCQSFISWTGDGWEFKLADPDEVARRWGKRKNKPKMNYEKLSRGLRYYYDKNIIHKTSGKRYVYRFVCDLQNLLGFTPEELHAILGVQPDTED
# In short: as §1
# SPDEF = molecular target: T9, SPDEF (Homo sapiens, UniProt O95238 1-335); conditions: protein: recombinant; tags: N-terminal GST; dsDNA, one strand shown
# T9 sequence: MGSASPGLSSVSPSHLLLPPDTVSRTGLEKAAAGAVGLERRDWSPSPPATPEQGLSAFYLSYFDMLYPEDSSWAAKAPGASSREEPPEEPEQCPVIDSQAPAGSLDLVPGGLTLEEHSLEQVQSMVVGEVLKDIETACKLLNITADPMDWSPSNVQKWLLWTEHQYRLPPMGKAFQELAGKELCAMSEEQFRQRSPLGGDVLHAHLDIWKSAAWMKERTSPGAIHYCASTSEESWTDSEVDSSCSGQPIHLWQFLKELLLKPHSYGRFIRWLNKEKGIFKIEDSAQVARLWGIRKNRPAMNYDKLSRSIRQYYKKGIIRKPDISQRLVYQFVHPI
# In short: as §1
# ETV7 = molecular target: T10, ETV7 (Homo sapiens, UniProt Q9Y603 1-341); conditions: protein: recombinant; tags: N-terminal GST; dsDNA, one strand shown
# T10 sequence: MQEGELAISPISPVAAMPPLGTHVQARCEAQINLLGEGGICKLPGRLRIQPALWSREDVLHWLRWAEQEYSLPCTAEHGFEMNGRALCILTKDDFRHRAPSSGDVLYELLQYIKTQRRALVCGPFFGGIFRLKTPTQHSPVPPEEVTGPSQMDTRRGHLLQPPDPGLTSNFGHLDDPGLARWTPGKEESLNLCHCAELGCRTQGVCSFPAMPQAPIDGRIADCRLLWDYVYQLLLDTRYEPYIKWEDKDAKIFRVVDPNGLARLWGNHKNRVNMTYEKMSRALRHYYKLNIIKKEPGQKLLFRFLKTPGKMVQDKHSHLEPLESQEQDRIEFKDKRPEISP
# In short: as §1
# ELF5 = molecular target: T11, ELF5 (Homo sapiens, UniProt Q9UKW6-2 1-255); conditions: protein: recombinant; tags: N-terminal GST; dsDNA, one strand shown
# T11 sequence: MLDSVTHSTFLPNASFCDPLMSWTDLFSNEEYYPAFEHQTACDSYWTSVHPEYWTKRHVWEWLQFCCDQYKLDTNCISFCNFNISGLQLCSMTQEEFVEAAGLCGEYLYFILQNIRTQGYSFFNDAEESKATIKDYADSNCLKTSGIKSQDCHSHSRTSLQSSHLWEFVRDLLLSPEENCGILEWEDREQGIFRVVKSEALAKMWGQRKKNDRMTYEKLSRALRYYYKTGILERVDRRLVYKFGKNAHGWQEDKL
# In short: as §1
# ETV3 = molecular target: T12, ETV3 (Homo sapiens, UniProt P41162-2 1-143); conditions: protein: recombinant; tags: N-terminal GST; dsDNA, one strand shown
# T12 sequence: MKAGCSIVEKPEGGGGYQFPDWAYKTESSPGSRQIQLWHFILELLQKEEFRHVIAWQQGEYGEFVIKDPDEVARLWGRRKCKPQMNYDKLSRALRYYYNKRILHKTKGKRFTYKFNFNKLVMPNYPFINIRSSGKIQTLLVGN
# In short: as §1
# ETV6 = ETV6 (Homo sapiens, UniProt P41212 1-452); conditions: protein: recombinant; tags: N-terminal GST; dsDNA, one strand shown
# In short: as §1
# Sequence of ETV5 (P41161 whole entry): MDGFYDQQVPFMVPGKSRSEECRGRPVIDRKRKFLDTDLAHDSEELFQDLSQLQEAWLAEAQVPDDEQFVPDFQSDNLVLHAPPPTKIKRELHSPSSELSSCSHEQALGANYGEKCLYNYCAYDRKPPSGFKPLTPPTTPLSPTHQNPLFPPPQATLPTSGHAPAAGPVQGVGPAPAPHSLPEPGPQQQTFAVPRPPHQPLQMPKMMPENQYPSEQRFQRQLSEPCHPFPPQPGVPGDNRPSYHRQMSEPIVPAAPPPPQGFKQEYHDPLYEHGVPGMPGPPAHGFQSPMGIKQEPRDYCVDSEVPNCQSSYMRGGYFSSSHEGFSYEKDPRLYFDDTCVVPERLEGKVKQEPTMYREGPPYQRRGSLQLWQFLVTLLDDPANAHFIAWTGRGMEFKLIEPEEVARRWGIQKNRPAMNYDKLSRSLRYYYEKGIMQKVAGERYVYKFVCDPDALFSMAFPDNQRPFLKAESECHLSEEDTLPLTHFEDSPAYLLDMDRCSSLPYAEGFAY
# Sequence of ELF4 (Q99607 whole entry): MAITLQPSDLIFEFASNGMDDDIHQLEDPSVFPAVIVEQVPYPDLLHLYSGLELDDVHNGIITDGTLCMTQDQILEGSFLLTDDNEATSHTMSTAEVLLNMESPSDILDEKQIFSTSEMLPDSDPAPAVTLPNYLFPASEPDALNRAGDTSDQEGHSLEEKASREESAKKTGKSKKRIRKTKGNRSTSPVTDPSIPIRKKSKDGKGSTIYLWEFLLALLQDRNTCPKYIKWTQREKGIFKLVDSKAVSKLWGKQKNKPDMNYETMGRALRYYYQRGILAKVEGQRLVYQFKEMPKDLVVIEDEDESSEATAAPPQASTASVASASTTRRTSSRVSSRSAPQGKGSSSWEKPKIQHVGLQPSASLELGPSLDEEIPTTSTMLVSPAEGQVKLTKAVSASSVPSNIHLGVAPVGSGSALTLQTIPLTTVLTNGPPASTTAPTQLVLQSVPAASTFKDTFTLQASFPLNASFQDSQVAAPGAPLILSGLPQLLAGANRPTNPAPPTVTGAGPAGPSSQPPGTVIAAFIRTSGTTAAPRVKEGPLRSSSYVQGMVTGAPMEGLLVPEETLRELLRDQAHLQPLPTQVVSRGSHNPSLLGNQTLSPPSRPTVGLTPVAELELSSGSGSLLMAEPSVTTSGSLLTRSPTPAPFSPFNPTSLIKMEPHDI
# Sequence of ETV1 (P50549 whole entry): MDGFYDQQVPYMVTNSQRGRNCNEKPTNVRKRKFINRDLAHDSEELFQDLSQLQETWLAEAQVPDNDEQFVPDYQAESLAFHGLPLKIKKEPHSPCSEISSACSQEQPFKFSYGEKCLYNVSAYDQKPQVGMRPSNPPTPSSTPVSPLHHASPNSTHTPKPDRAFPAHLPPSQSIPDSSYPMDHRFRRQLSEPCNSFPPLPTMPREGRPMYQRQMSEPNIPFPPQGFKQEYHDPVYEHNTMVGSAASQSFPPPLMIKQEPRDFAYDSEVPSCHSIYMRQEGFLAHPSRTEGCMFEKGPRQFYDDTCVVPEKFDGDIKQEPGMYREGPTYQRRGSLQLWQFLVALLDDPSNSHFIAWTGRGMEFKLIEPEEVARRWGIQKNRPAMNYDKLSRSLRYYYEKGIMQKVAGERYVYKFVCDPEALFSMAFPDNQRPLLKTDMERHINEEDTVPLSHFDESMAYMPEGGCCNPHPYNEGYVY
# Sequence of CRX (O43186 whole entry): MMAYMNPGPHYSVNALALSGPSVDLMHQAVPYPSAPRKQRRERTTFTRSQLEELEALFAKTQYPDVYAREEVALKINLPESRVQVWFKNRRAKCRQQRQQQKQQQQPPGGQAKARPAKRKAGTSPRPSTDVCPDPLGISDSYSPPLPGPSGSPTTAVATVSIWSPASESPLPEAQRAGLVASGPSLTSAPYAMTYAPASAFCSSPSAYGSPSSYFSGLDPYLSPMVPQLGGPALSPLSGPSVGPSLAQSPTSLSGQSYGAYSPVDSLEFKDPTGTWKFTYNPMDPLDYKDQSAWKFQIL
# Sequence of HSF1 (Q00613 whole entry): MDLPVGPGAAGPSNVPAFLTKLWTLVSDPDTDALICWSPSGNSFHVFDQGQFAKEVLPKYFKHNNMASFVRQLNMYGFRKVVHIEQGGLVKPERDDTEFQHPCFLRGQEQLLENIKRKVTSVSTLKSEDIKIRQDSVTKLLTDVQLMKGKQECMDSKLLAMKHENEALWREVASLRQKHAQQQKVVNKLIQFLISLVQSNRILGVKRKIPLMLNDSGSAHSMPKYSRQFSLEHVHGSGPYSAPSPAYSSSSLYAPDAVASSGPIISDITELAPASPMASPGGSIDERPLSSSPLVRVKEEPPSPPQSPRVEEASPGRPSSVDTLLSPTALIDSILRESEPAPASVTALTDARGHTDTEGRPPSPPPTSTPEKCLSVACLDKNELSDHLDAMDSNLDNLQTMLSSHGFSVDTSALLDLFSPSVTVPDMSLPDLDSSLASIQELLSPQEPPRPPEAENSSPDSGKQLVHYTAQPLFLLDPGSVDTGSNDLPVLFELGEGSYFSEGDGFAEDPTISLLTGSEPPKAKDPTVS
# Sequence of ETV6 (P41212 whole entry): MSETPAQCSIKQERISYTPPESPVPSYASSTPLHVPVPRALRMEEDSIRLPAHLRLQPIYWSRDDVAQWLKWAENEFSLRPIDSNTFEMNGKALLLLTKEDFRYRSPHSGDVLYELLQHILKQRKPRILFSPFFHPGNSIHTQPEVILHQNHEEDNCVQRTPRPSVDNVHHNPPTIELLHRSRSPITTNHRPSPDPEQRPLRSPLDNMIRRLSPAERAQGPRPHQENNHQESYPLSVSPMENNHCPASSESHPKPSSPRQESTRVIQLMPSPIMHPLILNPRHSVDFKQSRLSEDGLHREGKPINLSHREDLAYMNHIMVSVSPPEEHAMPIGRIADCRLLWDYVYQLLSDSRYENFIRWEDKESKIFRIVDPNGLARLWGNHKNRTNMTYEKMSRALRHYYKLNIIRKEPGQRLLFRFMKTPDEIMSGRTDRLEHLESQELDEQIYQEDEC
sequence,measurement,setting,value
ACTACT,binding signal,FEV,"1.3 fold enrichment (6-mer frequency, TF over GST control)"
same,binding signal,ETV5,"1.19 fold enrichment (6-mer frequency, TF over GST control)"
same,binding signal,HSF1,"1.12 fold enrichment (6-mer frequency, TF over GST control)"
same,binding signal,SPIC,"1.26 fold enrichment (6-mer frequency, TF over GST control)"
same,binding signal,ELF4,"1.22 fold enrichment (6-mer frequency, TF over GST control)"
same,binding signal,ELK4,"1.36 fold enrichment (6-mer frequency, TF over GST control)"
same,binding signal,ETV2,"1.44 fold enrichment (6-mer frequency, TF over GST control)"
same,binding signal,ELF3,"1.24 fold enrichment (6-mer frequency, TF over GST control)"
same,binding signal,CRX,"1.11 fold enrichment (6-mer frequency, TF over GST control)"
same,binding signal,ETV1,"1.14 fold enrichment (6-mer frequency, TF over GST control)"
same,binding signal,ERF,"1.33 fold enrichment (6-mer frequency, TF over GST control)"
same,binding signal,ETV3L,"1.37 fold enrichment (6-mer frequency, TF over GST control)"
same,binding signal,ETS2,"1.25 fold enrichment (6-mer frequency, TF over GST control)"
same,binding signal,SPDEF,"1.15 fold enrichment (6-mer frequency, TF over GST control)"
same,binding signal,ETV7,"1.35 fold enrichment (6-mer frequency, TF over GST control)"
same,binding signal,ELF5,"1.34 fold enrichment (6-mer frequency, TF over GST control)"
same,binding signal,ETV3,"1.13 fold enrichment (6-mer frequency, TF over GST control)"
same,binding signal,ETV6,"1.27 fold enrichment (6-mer frequency, TF over GST control)"
